This is one part of a sample in which hits are shown more often than they occur.
CHX counter: counter-screen for Shiga toxin inhibitors: cycloheximide protein synthesis inhibition | cell reporter, cycloheximide protein synthesis inhibition counterscreen | max response, % | AID 2314 | 300,000 compounds, 12% hits; in the data active means max response mostly above about 13%, no sharp cut-off; inactive means mostly below about 14%; further: read at 38.3 µM for the half of the compounds with a filed dose; 0% is about no effect
Lassa entry inh: Lassa virus entry inhibition; Lassa virus pseudotype entry inhibition, cell reporter; 300,000 compounds, 1.2% hits; Potency, µM (doses to about 37.9 µM), without a hit: top-dose activity change, negative = inhibition, actives largely listed as inhibitors; calls by dose curve; tested in HEK293 cells; further: potency means the concentration at half of the fitted maximal effect; on the % scale 0 is the no-effect control and ±100 the full control effect; nearly all actives have a fitted effect of over 50% in size
MARV entry inh: inhibitors of Marburg virus binding or cell entry; Marburg virus pseudotyped entry inhibition, cell reporter; Potency, µM (top dose mostly 37.8 µM), without a hit: top-dose activity change, negative = inhibition, usual class: inhibitors; 300,000 compounds, 1.8% hits; AID 540276; calls by dose curve; tested in HEK293 cells; further: potency means the concentration at half of the fitted maximal effect; on the % scale 0 is the no-effect control and ±100 the full control effect
Vaccinia mCherry: inhibitors of vaccinia virus infection (mCherry reporter signal) | Vaccinia virus mCherry reporter infection, fluorescence | Potency, µM (series often up to 36.5 µM), without a hit: at the highest dose activity change, negative = inhibition, actives largely listed as inhibitors | 310,000 compounds, 0.63% hits | AID 720579; calls by dose curve; tested in A549 cells; further: potency means the concentration at half of the fitted maximal effect; on the % scale 0 is the no-effect control and ±100 the full control effect; nearly all actives have a fitted effect of over 35% in size
Vaccinia Venus: inhibitors of vaccinia virus (Venus reporter). Vaccinia virus Venus reporter expression, fluorescence. Potency, µM (series often up to 36.5 µM), for the others: top-dose activity change, negative = inhibition, usual class: inhibitors. 330,000 compounds, 0.46% hits; calls by dose curve; tested in A549 cells; further: potency means the concentration at half of the fitted maximal effect; on the % scale 0 is the no-effect control and ±100 the full control effect; nearly all actives have a fitted effect of over 30% in size
Shiga inhibitor: blocks Shiga toxin action in Vero cells. inhibition, % at 38.7 µM. Vero cells, Shiga toxin protein synthesis inhibition reporter. AID 2315. 290,000 compounds, 9.2% hits; in the data active means inhibition mostly above about 28%, no sharp cut-off; inactive means mostly below about 43%; further: 0% is about no effect
* = called active by the depositor; i = inactive; ? = inconclusive; . = no result shown; [ ] = remark or other dose.

SMILES	CHX counter	Lassa entry inh	MARV entry inh	Vaccinia mCherry	Vaccinia Venus	Shiga inhibitor
Fc1ccc2[nH]c(-c3cccs3)cc2c1	.	-3%[46.1 µM]	-1%[46.1 µM]	-11%	-11%	.
CCc1cc(=O)[nH]c(SCc2nc(-c3ccccc3)no2)n1	.	-3%[46.1 µM]	.	-11%	-5%	.
CSC1=NSC2=NC(=O)/C(=C\c3cccs3)C(=N)N12	42*	?	?	?	-17%	42*
COCC(C)n1c(SCC(=O)NC(=O)Nc2ccc3c(c2)OCCO3)nc2ccccc2c1=O (centres undefined)	33*	2%	-14%	i	-10%	65*
S=C(NCc1cccs1)Nc1cc(Cl)cc(Cl)c1	14	-5%[46.1 µM]	?	-23%	-21%	18
CCN1C(=O)[C@H]2[C@@H](c3ccc(C(F)(F)F)cc3)N[C@]3(CCCN(Cc4ccc(C(F)(F)F)cc4)C3=O)[C@H]2C1=O	.	.	.	-29%	?	.
O=C(O)CSc1cc(NS(=O)(=O)c2ccc(Cl)cc2)c2ccccc2c1O	14	?	?	14µM*	?	18
O=C(NCc1ccccc1)c1cccn1-c1nnc(N2CCCCC2)s1	.	-10%[46.1 µM]	.	-8%	-8%	.
COc1ccc(CNC(=O)CN2C(=O)CCn3nc(-c4ccccc4)cc32)c(OC)c1	.	9%[46.1 µM]	.	-12%	-10%	.
CCCCC(=O)Nc1ccc2oc(-c3cccnc3)nc2c1	31*	?	9%	.	-10%	60*
CCOC(=O)Cc1c(C)nc2c(-c3cccc(Br)c3)c[nH]n2c1=O	-1	16µM*	?	i	-6%	-18
CN1CCS/C1=C/C=C1\SC(=S)N(CC(=O)O)C1=O	1	-18%[46.1 µM]	5%[46.1 µM]	i	30%	13
COc1ccc(OC)c(/C=C/c2nc3ccccc3[nH]c2=O)c1	-3	7%	?	-10%	-7%	-3
CCOC(=O)c1c(C)c(C(=O)Nc2ccccc2)c(C)n1CC	24*	20%	9%	-10%	-16%	32*
Cc1[nH]c2ccccc2c1C(=O)CSc1ccc(F)cc1	23*	4%	23%	-4%	-13%	52
Cc1cccc(C)c1NC(=O)c1cccc(COc2cc(Cl)ccc2Cl)c1	29*	3%	6%	-12%	-11%	62*
Cc1ccc(S(=O)(=O)N(C)C)cc1NC(=O)COC(=O)/C=C/c1cnc2ccccc2n1	13	.	.	.	.	42
CCn1c(C)nc2cc(C(=O)NNC(=O)c3ccc(Cl)nc3)ccc21	5	-6%	13%[46.1 µM]	6%	13%	12
COc1ccc(C(=O)Nc2ccc3c(c2)nc2n3CCSC2)cc1	45*	-5%	?	.	.	86*
CC(=O)c1ccc(N2CCN(C(=O)c3ccc(S(=O)(=O)NCc4ccco4)cc3)CC2)cc1	.	-18%[46.1 µM]	-4%[46.1 µM]	i	-16%	.
CC1(C(=O)NCCC(F)(F)F)Cc2c(-c3ccccc3)ccnc2O1 (centres undefined)	.	.	.	-29%	-21%	.
Cc1ccc2onc(CC(=O)N3CCN(c4cccc(Cl)c4)CC3)c2c1	.	?	.	2%	1%	.
COc1ccc(/C=N/n2c(C)nnc2C)c(OC)c1OC	6	13%	-9%	-3%	3%	68*
COc1cccc(-c2nnc(SCC(=O)N3CCCCC3)o2)c1	.	-37%[46.1 µM]	?	-6%	-3%	.
COc1cc(/C=C(\C#N)C(=O)Nc2ccc3c(c2)OCCO3)ccc1O	33*	.	.	.	.	51*
SMILES	CHX counter	Lassa entry inh	MARV entry inh	Vaccinia mCherry	Vaccinia Venus	Shiga inhibitor
COc1ccc2sc(-c3ccc(SC)cc3)c(-c3ccc(O)cc3)c2c1	.	.	.	?	11µM*	.
Cc1ccccc1N=C1SC(CC(=O)Nc2ccc3ccccc3c2)C(=O)N1Cc1ccccn1 (centres undefined)	29*	16µM*	?	-27%	?	48
CC(=O)Nc1ccc(S(=O)(=O)N(C)CC(=O)OC(C)C(=O)N(C)Cc2ccccc2)cc1 (centres undefined)	-1	11%	17%	i	-11%	-7
O=C(Nc1nc2ccccc2[nH]1)c1cccc([N+](=O)[O-])c1	47*	13%[46.1 µM]	?	i	-18%	58*
Oc1ccccc1/C=N/Nc1ccnc(SCc2ccccc2)n1	24*	2%	-1%	?	?	30
c1ccc(-n2cnc3cc(NCc4ccncc4)ccc32)cc1	27*	?	-14%	.	.	91*
Cc1ccc2[nH]c(C)cc(=O)c2c1	-1	.	.	.	.	i
Cc1ccccc1NC(=S)NC1CCCC1	-2	?	-13%	-16%	-5%	-2
